Experimental findings from PubChem BioAssay (NCATS) are described below.

Assay [1] has as its target Cellular tumor antigen p53 (Homo sapiens) (UniProt P04637). The experiment in a line: Primary qHTS for small molecule compounds that upregulate eGFP-tagged delta133p53alpha (in N-terminal) cells. (AID 2060322).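 For activation: series mostly up to about 56 µM; 0% = DMSO vehicle and 100% = reference activator.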 Note: nearly all actives have a fitted effect of over 75% in size. Note: potency is the fitted concentration of half-maximal effect. The settings on record: NCI-H358 eGFP-delta133p53alpha fluorescence, 24 h; activation: stronger effect = higher value. In short, it runs like this: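 NCI-H358 cells pre-induced 24 h with 10 ng/ml doxycycline to express N-terminal eGFP-delta133p53alpha, then dosed 24 h at 37C without doxycycline; fixed, Hoechst-stained, GFP intensity by laser scanning cytometry, normalized to DMSO (0%) and 57.5 uM 5-azacytidine (100%).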
For orientation: qHTS replaces the single test concentration by a dilution series.

Assay [2] deals with Aldehyde dehydrogenase, mitochondrial (Homo sapiens) (UniProt P05091). The experiment in a line: qHTS for Inhibitors of the Aldehyde Dehydrogenase Family (ALDH2) Confirmatory screens (AID 2061303; active = well fitted inhibition curve with a large enough effect; title and protocol of this record describe different tests; note: nearly all actives have a fitted effect of over 45% in size; note: potency is the fitted concentration of half-maximal effect).
Assay [3] is described as follows: qHTS for Inhibitors of the Aldehyde Dehydrogenase Family (ALDH1A2, ALDH1A3, ALDH2, ALDH3A1) (AID 2061307). For Potency: test system not described further here; potency is the fitted concentration of half-maximal effect. Note: nearly all actives have a fitted effect of over 50% in size.
Assay [4] has as its target Aldehyde dehydrogenase, mitochondrial (Homo sapiens) (UniProt P05091). The assay can be described thus: qHTS for Inhibitors of the Aldehyde Dehydrogenase Family (ALDH2) Primary screen (AID 2061308). Note: nearly all actives have a fitted effect of over 55% in size. Note: potency is the fitted concentration of half-maximal effect.
Assay [5] has as its target Retinaldehyde dehydrogenase 3 (Homo sapiens) (UniProt P47895). The assay can be described thus: qHTS for Inhibitors of the Aldehyde Dehydrogenase Family (ALDH1A3) Confirmatory screens (AID 2061311). Note: nearly all actives have a fitted effect of over 60% in size. Note: potency is the fitted concentration of half-maximal effect.
Assay [6] shares this target. The assay can be described thus: qHTS for Inhibitors of the Aldehyde Dehydrogenase Family (ALDH1A3) Primary screen (AID 2061315).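 Note: plate controls were DMSO vehicle for no effect and reference inhibitor for full effect.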
For assay [7], the target named is Retinal dehydrogenase 2 (Homo sapiens) (UniProt O94788). The assay can be described thus: qHTS for Inhibitors of the Aldehyde Dehydrogenase Family (ALDH1A2) Confirmation screens (AID 2061314). Note: nearly all actives have a fitted effect of over 65% in size. Note: potency is the fitted concentration of half-maximal effect.
Assay [8] deals with Aldehyde dehydrogenase 1A1 (Homo sapiens) (UniProt P00352). The assay can be described thus: qHTS for Inhibitors of the Aldehyde Dehydrogenase Family (ALDH1A1) Confirmatory screens (AID 2061316). Note: nearly all actives have a fitted effect of over 65% in size. Note: potency is the fitted concentration of half-maximal effect.
The target in assay [9] is Retinaldehyde dehydrogenase 3 (Homo sapiens) (UniProt P47895). The assay can be described thus: qHTS for Inhibitors of the Aldehyde Dehydrogenase Family (ALDH1A3) Validation screen (AID 2061312). Note: % is set by controls: 0 for no effect and ±100 for the full control effect; nearly all actives have a fitted effect of over 45% in size.
Assay [10] is described as follows: BET inhibitor-based combinations targeting novel dependencies in MECOM-rearranged (r) AML: SET-2 cell line (AID 2202231).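 For viability: plate controls were DMSO treated cells for no effect and wells without cells for full effect.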 Note: nearly all actives have a fitted effect of over 35% in size. Note: potency is the fitted concentration of half-maximal effect. To be noted: SET-2 AML cells viability, CellTiter-Glo luminescence, 48 h; viability: stronger effect = lower value, concentration not given here. In short, it runs like this: (§1)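 Here, 11-point titrations of each agent were applied to 500 seeded cells and incubated 48 hr; CellTiter-Glo signal, scaled against DMSO and empty wells, was integrated as AUC, then Z-scored within the individual line.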
(In general: Cellular ATP, detected with luciferase, serves as a proxy for viable cell number.)

Assay [11] can be described thus: BET inhibitor-based combinations targeting novel dependencies in MECOM-rearranged (r) AML: OCI-AML3 cell line (AID 2202232). Note: nearly all actives have a fitted effect of over 35% in size. Note: potency is the fitted concentration of half-maximal effect. To be noted: Potency: OCI-AML3 viability. In a few lines: as §1
A short description of assay [12]: BET inhibitor-based combinations targeting novel dependencies in MECOM-rearranged (r) AML: MV-4-11 cell line (AID 2202233). Note: nearly all actives have a fitted effect of over 45% in size. Note: potency is the fitted concentration of half-maximal effect. In short, it runs like this:
(§2)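 Normalized to DMSO and empty-well controls, the luminescence data from CellTiter-Glo after 48 hr drug exposure were fitted across 11 concentrations. Reported metrics are area under the dose-response curve and its Z-transformed form.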

Assay [13] is described as follows: BET inhibitor-based combinations targeting novel dependencies in MECOM-rearranged (r) AML: UCSD-AML1 cell line (AID 2202235). Note: nearly all actives have a fitted effect of over 40% in size. Note: potency is the fitted concentration of half-maximal effect. In short, it runs like this: as §2
Assay [14] in a line: BET inhibitor-based combinations targeting novel dependencies in MECOM-rearranged (r) AML: AML-191 cell line (AID 2202236; note: nearly all actives have a fitted effect of over 35% in size; note: potency is the fitted concentration of half-maximal effect). In a few lines: as §1
The nature of assay [15]: BET inhibitor-based combinations targeting novel dependencies in MECOM-rearranged (r) AML: HNT-34 cell line (AID 2202234). Note: nearly all actives have a fitted effect of over 35% in size. Note: potency is the fitted concentration of half-maximal effect. In short, it runs like this: as §2
The nature of assay [16]: BET inhibitor-based combinations targeting novel dependencies in MECOM-rearranged (r) AML: AML-194 cell line (AID 2202237; note: nearly all actives have a fitted effect of over 40% in size; note: potency is the fitted concentration of half-maximal effect). In short, it runs like this:
as §1

Several values for one entry are separate records, joined by “and”; a condition that tells them apart may be missing. Equal entries are not always repeated. Inconclusive results are not listed. A number with no mark means an inactive call. Activity calls are given as the source filed them. Unless noted, calls come from the whole dose curve; as a rule, active = well fitted curve in the direction sought with a large enough effect; inconclusive = small, poorly fitted or top-dose-only effect, or another doubt; inactive = no such curve, though single readings can be large; an effect the other way counts as inactive or inconclusive.

Chain of Cellular tumor antigen p53 (Homo sapiens) (P04637 whole entry, looked up): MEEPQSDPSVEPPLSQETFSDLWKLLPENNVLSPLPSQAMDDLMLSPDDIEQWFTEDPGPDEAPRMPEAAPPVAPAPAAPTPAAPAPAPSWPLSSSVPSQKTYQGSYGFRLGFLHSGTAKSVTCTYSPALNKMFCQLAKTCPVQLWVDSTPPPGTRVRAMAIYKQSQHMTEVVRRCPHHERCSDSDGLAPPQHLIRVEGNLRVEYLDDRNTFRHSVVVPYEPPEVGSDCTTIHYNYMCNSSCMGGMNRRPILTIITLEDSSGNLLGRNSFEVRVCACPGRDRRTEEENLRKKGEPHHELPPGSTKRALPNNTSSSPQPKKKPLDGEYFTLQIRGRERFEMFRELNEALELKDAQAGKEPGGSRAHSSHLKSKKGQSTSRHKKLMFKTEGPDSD

For the molecule `NC(=O)c1cccc(-c2cc(OC(=O)NC3CCCCC3)ccc2O)c1`, in assay [1], the activation was 7%. Also, the Potency entry in [2], in assay [4], in [5] and in [6] was “inactive” each time. Moreover, in [3], the Potency was 10.1 µM (active).

`CC1(C)SCCN(S(=O)(=O)c2ccc(Oc3ccncc3)cc2)[C@H]1C(=O)NO`: the activation in [1] was 20.3%. Also, the Potency result in assay [2], in [3], in [4] and in assay [7] was “inactive” in each case.

Regarding `CC1(C)[C@H](C(=O)O)N2C(=O)C[C@H]2S1(=O)=O`, in assay [1], the activation is -10% and -6.44% and -12.3%. The Potency result in assay [2], in [3], in assay [4], in assay [7], in [6] and in [8] was “inactive” in each case.

For the molecule `COc1cc(/C=C/C(=O)OCC2OC(OC3(CO)OC(CO)C(O)C3O)C(O)C(O)C2O)ccc1O` (stereo not given), the activation in assay [1] is 10.7%. Besides, the Potency result in assay [2], in [3], in assay [4] and in [8] was “inactive” each time.

Consider `CCOc1ccc(Nc2nc(-c3c(C)nc4ccccn34)cs2)cc1`, for which the activation in [1] was -3.9% and 0%. For the same molecule, the Potency was 15.8 µM (active) in [2]; 7.94 µM (active) in [3]; 0.132 µM (active) in assay [10]; 0.0833 µM (active) in assay [11]; 0.105 µM (active) in assay [12]; 0.0934 µM (active) in [13]. Further, the Potency in assay [14] was 0.0833 µM (active). Also, the Potency result in [4], in [9], in [7] and in assay [6] was “inactive” each time.

Broadly, the viability is a read-out of living cells in per cent, often relative to untreated cells. Consider `O=C1C(c2c(O)[nH]c3ccccc23)=Nc2ccccc21`, for which the activation in assay [1] is -10.6% and 17.7%. Also, the Potency result in assay [2], in [3], in [4], in assay [5], in assay [6] and in [8] was “inactive” each time. Moreover, the Potency entry in assay [11], in [15], in assay [13], in assay [14] and in [16] was “inactive” throughout. In [10], the viability is 103%.

Consider `CN1CCN(C2=Nc3ccccc3Nc3ccc(O)cc32)CC1`, for which the activation in assay [1] was 1.91%. Besides, the Potency entry in assay [2], in [3], in assay [4], in assay [9], in assay [7] and in assay [8] was “inactive” each time.

On to `CN(C)C(=O)Nc1cccc(-c2ccc(N(C)C)cc2)c1`, for which the activation in assay [1] is -14.8%. For the same molecule, the Potency entry in assay [2], in assay [3], in [4] and in [8] was “inactive” throughout.

Regarding `CC(C(=O)O)c1ccc2c(c1)CC(=O)c1ccccc1S2` (stereo not given), the activation in [1] is 0.619% and -1.69% and -1.43%. In addition, the Potency result in [2], in [3], in assay [4], in [5], in assay [6] and in assay [8] was “inactive” in each case. The Potency result in assay [11], in assay [12], in assay [15], in assay [13], in assay [14] and in assay [16] was “inactive” throughout. Further, the viability in [10] was 114%.

With `CC1(COc2ccc3c(c2)ncn3-c2ccc3cccc(N4CCC(N)CC4)c3n2)COC1`, the Potency was 21.3 µM (active) in [1]; 14.2 µM (active) in [7]; 13.2 µM (active) in assay [10]; 7.42 µM (active) in assay [11]; 0.0332 µM (active) in assay [12]; 5.9 µM (active) in assay [15]. The Potency in assay [13] is 4.17 µM (active); in assay [14], 2.09 µM (active); in assay [16], 2.35 µM (active). The Potency result in [2], in assay [3], in assay [4], in [6] and in assay [8] was “inactive” each time.

For `CC(C)c1c(-c2cnn(C(C)(C)C)c2)nc2c(C#N)c[nH]n2c1=O`, the activation in assay [1] was 11.2%. The Potency entry in [2], in [3], in assay [4], in assay [5], in assay [6] and in [8] was “inactive” in each case.

Regarding `CCOc1ccc2ccccc2c1C(=O)N[C@@H]1C(=O)N2[C@@H]1SC(C)(C)[C@@H]2C(=O)O`, the activation in assay [1] was 5.08% and -4.77%. Moreover, the Potency result in assay [2], in assay [3], in assay [4], in assay [9], in [7] and in [8] was “inactive” each time.

Consider `Cc1ncc(-c2ccnc(Nc3ccc(S(C)(=O)=O)cc3)n2)n1C(C)C`, for which the Potency is 3.06 µM (active) and 2.69 µM (active) in assay [1]; 11.3 µM (active) in [3]; 2.35 µM (active) in [11]; 0.59 µM (active) in assay [12]; 1.48 µM (active) in [15]; 1.18 µM (active) in assay [14]. In addition, the Potency in assay [16] is 1.86 µM (active). The Potency entry in [2], in assay [4], in [6] and in assay [8] was “inactive” throughout.

`C=C1CC[C@H]2[C@@](C)(CCC(OC3OC(CO)C(O)C(O)C3O)[C@@]2(C)CO)C1C(=O)CC1=CCOC1=O` (stereo not given in full): the activation in [1] was -1.53%. In addition, the Potency result in [2], in assay [3], in assay [4] and in [7] was “inactive” throughout.

As to `COc1cccc2cc(-c3nc(C4CCC(C(=O)O)CC4)n4ncnc(N)c34)[nH]c12` (stereo not given), in assay [1], the activation was 12.5% and 16.7%. Moreover, the Potency entry in [2], in [4] and in [6] was “inactive” each time. The Potency in [3] is 3.57 µM (active); in assay [11], 1.66 µM (active); in assay [12], 0.833 µM (active); in assay [15], 0.833 µM (active).

With `CC(C)(Cc1ccccc1)NCC(O)c1ccc(O)c(NS(C)(=O)=O)c1` (stereo not given), in assay [1], the activation is -0.955%. Besides, the Potency entry in assay [2], in assay [3], in assay [4], in assay [9], in assay [7] and in assay [8] was “inactive” in each case.

On to `CC1=NN(c2ccccc2)C(=O)C1`, for which the activation in assay [1] was -3.42% and 10.7% and -17%. In addition, the Potency in assay [2] is 12.6 µM (active); in assay [3] it was 6.31 µM (active); in assay [4], 0.794 µM (active); in [5], 8.91 µM (active); in [8], 1.42 µM (active). Moreover, the viability in assay [10] was 112%. Further, the Potency result in assay [11], in [12], in assay [15], in assay [13], in assay [14] and in assay [16] was “inactive” throughout.

Regarding `COc1cc(NC(=O)c2ccccn2)ccc1Cl`, in assay [1], the activation is -5.25%. In addition, the Potency entry in assay [2], in [3], in [4], in assay [7], in assay [6] and in assay [8] was “inactive” in each case.

Take `CNC(=O)c1cc(Oc2ccc(NC(=O)c3cccc(C(F)(F)F)c3)cc2)ccn1`: the activation in assay [1] is 8.04%. The Potency result in [2], in assay [4], in [7], in assay [6] and in assay [8] was “inactive” throughout. For the same molecule, in [3], the Potency is 6.34 µM (active).
